The list is not random: actives were taken first. Their share in the collection is about 19%.
IL1B secr inh: qHTS for Inhibitors of Inflammasome Signaling: IL-1-beta AlphaLISA Primary Screen. 4.7% of 360,000 active. THP-1 LPS/ATP IL-1B secretion, AlphaLISA, 16 h; active compounds read low. activity change, % at 57.5 µM; in the data active means activity change below about -50%; inconclusive means mostly about -30% to -49%
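THP-1 cells pretreated 1 hr with compounds (up to 57.5 uM final), then stimulated with LPS (250 ng/mL final) plus ATP (1.25 mM final); secreted IL-1B measured by AlphaLISA after 16 hr, decreased signal indicating inhibition.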
DT40 TDP1 CPT: qHTS for Inhibitors of human tyrosyl-DNA phosphodiesterase 1 (TDP1): qHTS in cells in presence of CPT; chicken DT40 Tdp1-/-;hTDP1 cells + 20 nM CPT, ATP luminescence, 48 h; Potency, µM (series often up to 46.2 µM), most hits filed as inhibitors; 12% of 420,000 active; further: nearly all actives have a fitted effect of over 55% in size
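Chicken DT40 Tdp1-/- cells complemented with human TDP1, 400 cells/well, exposed to compounds plus 20 nM camptothecin for at least 48 h at 37 C; viability read as ATP content by CellTiter-Glo luminescence.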
HT1080 IDH1KD tx: qHTS for induction of synthetic lethality in tumor cells producing 2HG: qHTS for the HT-1080-IDH1KD cell line. 2% of 360,000 active. Potency, µM (highest dose often 46.1 µM), actives largely listed as cytotoxic. AID 686971, 2013. HT-1080 IDH1 knockdown viability, ATP luminescence, 48 h
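IDH1KD HT-1080 cells, 750/well, RPMI + 5% FBS; compound pinned after 2 h settling; 48 h, 37 °C; CellTiter-Glo luminescence; % activity normalised to DMSO and no-cell wells; curves fitted, classed by r2 and efficacy.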
TDP1 cell noCPT: qHTS for Inhibitors of human tyrosyl-DNA phosphodiesterase 1 (TDP1): qHTS in cells in absence of CPT; 15% of 420,000 active; Potency, µM (series often up to 46.2 µM), actives largely listed as inhibitors; AID 686978, 2013; DT40 Tdp1-/- hTDP1 cells, no CPT, ATP luminescence, 48 h; further: nearly all actives have a fitted effect of over 55% in size
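Luminescent ATP content (CellTiter-Glo) served as the growth readout. Knockout chicken DT40 cells expressing human TDP1 were exposed to compounds without camptothecin for a minimum 48 hr at 37 °C.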
HT1080-NT tox: qHTS for induction of synthetic lethality in tumor cells producing 2HG: qHTS for the HT-1080-NT fibrosarcoma cell line. Potency, µM (top dose mostly 46.1 µM), usual class: cytotoxic. 1.6% of 360,000 active. AID 686970, 2013. HT-1080-NT fibrosarcoma viability, CellTiter-Glo ATP luminescence, 48 h;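 further: NT is the 2HG producing partner of a matched IDH1 knockdown line; nearly all actives have a fitted effect of over 55% in size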
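Read-out is CellTiter-Glo luminescence after 10 minutes at room temperature, following 48 hours' compound treatment of HT-1080-NT cells (750 cells/well, RPMI, 5% FBS, 37 degrees C).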
Numbers stand for hits; i = inactive; ? = inconclusive; nt = not tested or not shown; ! = repeats disagree; [ ] = another dose, or the depositor's remark. Unless noted, the call rests on the fitted dose curve; in most records, active means well fitted curve in the direction sought with a large enough effect; inconclusive means small, poorly fitted or top-dose-only effect, or another doubt; inactive means no such curve, though single readings can be large; an effect the other way counts as inactive or inconclusive.

SMILES | IL1B secr inh | DT40 TDP1 CPT | HT1080 IDH1KD tx | TDP1 cell noCPT | HT1080-NT tox
CCOC(=O)c1sc2nc(CN3CCN(c4cccc(C(F)(F)F)c4)CC3)[nH]c(=O)c2c1C | i | i | i | i | i
CCOc1cccc(C2/C(=C(/O)c3ccc4c(c3)CC(C)O4)C(=O)C(=O)N2CCCn2ccnc2)c1 (stereo not given) | i | i | i | i | i
CO[C@H]1CN(C)C(=O)c2ccc(NS(=O)(=O)c3ccccc3F)cc2OC[C@H](C)NC[C@@H]1C | i | i | i | i | i
Cc1ccc(-n2nc3c(=O)n(C(C)C(=O)NCc4ccc(OC(C)C)cc4)nc(C)c3c2C)cc1 (stereo not given) | nt | 16µM | nt | 13µM | nt
CC(N)CCCP(=O)(O)O (stereo not given) | nt | i | nt | i | nt
CCCC(=O)OC[C@@H](OC(=O)CCC)[C@@H](OC(=O)CCC)[C@H](Cn1c2nc(=O)[nH]c(=O)c-2nc2cc(C)c(C)cc21)OC(=O)CCC | nt | 6.7µM | nt | 6µM | nt
CCO[C@@H]1OC(C(=O)N2CCN(Cc3ccc4c(c3)OCO4)CC2)=C[C@H](c2ccc(C(F)(F)F)cc2)[C@H]1CCCO | -60 | 16µM | ? | 21µM | ?
CCOc1cc2c(C#N)c(N(CC)CC)nc(N)c2c(N)n1 | ? | ? | i | 16µM | i
Cc1ccccc1-c1nc2c3ccccc3nc(=S)n2[nH]1 | i | 4.1µM | i | 3.3µM | i
COc1cccc(C(=O)Nc2ccccc2C(=O)OCc2cc(=O)n3c4c(sc3n2)CCCC4)c1 | nt | ? | nt | 16µM | nt
CCCCNC(=O)Cn1c(SCc2ccccc2C)nc2ccncc21 | nt | i | nt | ? | nt
Fc1cc(F)c2ncc3c(-c4ccccc4)nn(-c4cccc(Cl)c4)c3c2c1 | nt | i | nt | i | nt
CCc1ccc(NC(=O)c2cc(S(=O)(=O)N3CCCC3)c[nH]2)cc1 | i | ? | i | 23µM | i
CN(C)CCCN(C(=O)c1ccc(C(=O)c2ccccc2)cc1)c1nc2cc3c(cc2s1)OCCO3 | -64 | i | ? | i | ?
Cc1ccc(-n2c(SCC(=O)NCc3ccco3)nc3c(sc4ccccc43)c2=O)cc1 | i | ? | i | ? | i
O=C(c1ccc([N+](=O)[O-])cc1)N1CCSC1c1cccc(Cl)c1 (stereo not given) | ? | i | ? | i | i
O=C(CCC1CCCN(C(=O)c2ccc3[nH]ccc3c2)C1)N1CCN(c2ccccn2)CC1 (stereo not given) | ? | 23µM | i | 21µM | i
CCN1C(=O)c2ccccc2S(=O)c2ccc(C(=O)N3CCCCCC3)cc21 (stereo not given) | i | ? | i | ? | i
Oc1c(Br)cc(Br)cc1-c1nc2ccccc2s1 | nt | i | nt | i | nt
CCC(=O)Nc1ccc(C(=O)Cn2ncc(Cl)c(Cl)c2=O)cc1 | -95.6 | 5.17µM | ? | 6.51µM | i
C[C@@H](NC(=O)c1[nH]cnc1C(=O)Nc1ccon1)c1ccccc1 | i | 16.4µM | ? | ? | i
C1=C(CCNc2ncnc3nc[nH]c23)CCCC1 | i | 13µM | i | 14.6µM | i
Cc1ccc(S(=O)(=O)NC(=O)c2cc(C)n(-c3ccc(N(C)C)cc3)c2C)cc1 | i | i | i | i | i
COc1ccc(N=C2C(=Nc3ccc(OC)cc3)N(c3ccccc3)C(=S)N2C(=O)c2ccc(Cl)cc2)cc1 | i | i | i | ? | i
O=C(O)c1ccccc1Nc1ccc([N+](=O)[O-])c2nonc12 | i | i | ? | ? | i
SMILES | IL1B secr inh | DT40 TDP1 CPT | HT1080 IDH1KD tx | TDP1 cell noCPT | HT1080-NT tox
CC(C)(C)N(Cc1ccccc1)C(=O)CSc1nnc(CNc2ccc(F)cc2)o1 | i | 11µM | ? | ? | i
COc1ccc(N2CCN(C(=O)c3ccc(OCc4c(C)noc4C)c(OC)c3)CC2)cc1 | i | ? | i[9.24 µM] | i | i
COc1ccc(C(=O)/C=C/c2ccc(O)cc2)cc1 | -57.3 | i | i | ? | i
CCO[C@H]1OC(C(=O)N2CCN(Cc3ccc4c(c3)OCO4)CC2)=C[C@@H](C(C)(C)C)[C@@H]1CCCO | ? | ? | i | ? | i
CCc1ccc(OCC(O)CN2CCC(CN3C(=O)c4cccc5cccc(c45)C3=O)CC2)cc1 (stereo not given) | i | 15µM | i | 21µM | i
CCOc1ccc(OCC)c(NC(=O)C2CCCN(S(=O)(=O)c3cccs3)C2)c1 (stereo not given) | i | ? | i | 16µM | i
COc1ccc(S(=O)(=O)N2CCOCC2)cc1N=Nc1sc(N)nc1-c1ccccc1 | ? | i | i | 2.3µM | i
COC(=O)c1cccc(NC(=O)c2cccnc2C(=O)O)c1C | i | i | i | ? | i
CCN(CC)S(=O)(=O)c1ccc2c(c1)N(CC(=O)N1CCN(c3ccc(Cl)cc3)CC1)C(=O)CO2 | nt | 16µM | nt | 16µM | nt
O=C(NNC(=S)NC(=O)c1ccc(F)cc1)c1ccncc1 | i | 18.4µM | i | 23.1µM | i
Cc1cc(Nc2cccc(C(F)(F)F)c2)nc2ccc(NC(=O)c3cccnc3)cc12 | nt | 4.1µM | nt | 2.3µM | nt
Clc1ccc(CCNc2ncnc3nc[nH]c23)cc1 | i | 11.6µM | i | 7.31µM | i
O=C(N1CCOCC1)C12OC3CC(CC(C3)O1)O2 | i | i | i | i | i
CCOC(=O)n1c2ccccc2c(=O)n1CCO | i | i | i | i | ?
CC(C)(C)c1ccc(S(=O)(=O)Nc2cccnc2)cc1 | i | ? | i | ? | i
CC1CCN(CC(=O)Nc2cccc(C(=O)Nc3cccc(C(F)(F)F)c3)c2)CC1 | -75 | ? | 23µM | 16µM | 16µM
Cc1ccsc1/C=N/NC(=O)c1cc(-c2ccncc2)nc2ccccc12 | i | 0.58µM | 0.92µM | 0.58µM | ?
O=C(CSc1nnc(CNC(=O)c2ccccc2)o1)Nc1ccc2c(c1)OCCO2 | i | i | i | i | i
COc1ccc(N2CCN(C(=O)C3CCCN3S(=O)(=O)c3cccc4nsnc34)CC2)cc1 (stereo not given) | i | i | i | ? | i
N#CC(c1ccc(Cl)cc1)c1c(Cl)cc(-n2ncc(=O)[nH]c2=O)cc1Cl (stereo not given) | nt | i | nt | i | nt
Cc1cccc(N/N=C/c2ccccc2O)c1 | i | i | ? | i | ?
COc1ccc(CN(C)CC(=O)Nc2ccc(N3CCOCC3)cc2)cc1OC | i | i | i | i | i
COC(=O)[C@]12CCCCC=C1N(Cc1cccc3ccccc13)C(=O)[C@H](CC(=O)N1CCSCC1)C2 | i | ? | ? | ? | ?
